# Compound activity as filed in PubChem BioAssay.
# BAZ2B inh = blocks human BAZ2B | Q9UIF8 | AlphaScreen BAZ2B-H3K14Ac peptide displacement | Potency, µM (titrated, usually from 114 µM), hits mostly inhibitors | actives 4.4% (n = 360,000) | AID 504333; also: nearly all actives have a fitted effect of over 60% in size
#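 Compounds, titrated to a top concentration of 110 uM, were incubated 30 min at room temperature with preformed BAZ2B/acetyl-K14 H3 peptide complex (50 nM each). Proximity signal was measured by AlphaScreen after 20 min with beads.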
# HP1b binding inh = blocks HP1-beta chromodomain binding to methylated histone tails; AlphaScreen HP1-beta / biotin-H3K9me3 peptide binding; AID 540317; actives 0.56% (n = 390,000); Potency, µM (top dose mostly 114 µM), usual class: inhibitors; also: nearly all actives have a fitted effect of over 70% in size
#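 HP1-beta protein (50 nM final) preincubated 30 min at room temperature with biotinylated H3(1-18)K9me3 peptide (50 nM) in PBS pH 7.4, 0.01% Tween-20, then compound added for 30 min. AlphaScreen streptavidin donor/nickel chelate acceptor beads (10 ug/mL final), 30 min dark, luminescence read.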
# G9a inh = G9a (human) methyltransferase inhibition; Q96KQ7; G9a H3K9 monomethylation, AlphaScreen, 2 h; Potency, µM (highest dose often 102 µM), most hits filed as inhibitors; actives 8.8% (n = 350,000); AID 504332; also: nearly all actives have a fitted effect of over 75% in size
#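 Step 1: enzyme (final 20 nM) with compound, 15 min RT. Step 2: substrate peptide 500 nM and SAM 20 uM, 2 h RT. Step 3: anti-H3K9me1 antibody and AlphaScreen beads, 10 min, then plate read.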
# JMJD2A Tudor = JMJD2A Tudor domain (human) inhibition; Potency, µM (doses to about 114 µM), hits mostly inhibitors; actives 4.4% (n = 390,000); AID 504339; AlphaScreen JMJD2A-Tudor / H3K4me3 peptide binding; O75164; also: nearly all actives have a fitted effect of over 50% in size
# L3MBTL1 block = L3MBTL1 (human) inhibition; AID 485360; Potency, µM (top dose mostly 57.1 µM), most hits filed as inhibitors; AlphaScreen L3MBTL1–H3K9me1 peptide binding; actives 0.66% (n = 230,000); also: nearly all actives have a fitted effect of over 60% in size
#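 First, the protein-peptide complex forms for 30 min at room temperature (L3MBTL1 50 nM, biotinylated H3K9me1 peptide 75 nM). Next, compounds are pin-transferred and incubated 30 min. Finally, AlphaScreen beads are added and read after 30 min.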
# PI5P4K alpha inh = PI5P4K alpha (human) kinase inhibition | P48426 | PI5P4Kalpha enzyme, ADP-Glo luminescence, 60 min; stronger effect = lower value | max response, % | actives 1.2% (n = 330,000) | AID 652105; active = max response of -50% or lower; inconclusive = between -30% and -50%; inactive = -30% or higher; also: value at the top dose of about 77 µM
#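 ADP-Glo luminescence end-point read after a 60 min room-temperature kinase reaction of PI5P4Kalpha plus substrate, initiated with ATP at 5 microM final. Buffer: 0.038 M HEPES pH 7.4, EGTA, 0.1% CHAPS, 5% DMSO.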
# A number is an active result; – = inactive; ? = inconclusive; · = no result given; ! = a repeat was not active; [ ] = another dose, or the depositor's remark. A selection: hits, their analogues and other compounds. The true share with any hit is near 11%. Unless noted, calls follow the shape of the dose curve; as a rule, active = well fitted inhibition curve with a large enough effect; inconclusive = small, poorly fitted or top-dose-only effect; inactive = no such curve, though single readings can be large or run the other way.
SMILES,BAZ2B inh,HP1b binding inh,G9a inh,JMJD2A Tudor,L3MBTL1 block,PI5P4K alpha inh
Cc1ccc(C2CC(=O)n3nc(-c4ccc(F)cc4)nc3S2)cc1 (stereo unspecified),–,–,–,–,·,·
COc1ccc(C/C(C)=N/NC(=S)Nc2ccc(Cl)cc2)cc1,–,–,7.08µM,–,·,–
COC(=O)[C@]12CCCCC=C1N(Cc1ccc3c(c1)OCO3)C(=O)[C@H](CC(=O)NCc1ccc(OC)c(OC)c1)C2,·,·,·,·,·,–
COc1ccccc1CNC(=O)c1cccc(NC(=O)N2CCSc3ncccc32)c1,–,–,–,–,·,·
CC(C)(C)c1ccc(C(=O)Nc2ccc(C(=O)OCc3cc(=O)n4ccsc4n3)cc2)cc1,–,–,–[12.7 µM],–,·,·
CC(=O)N1N=C(c2ccc(Cl)cc2)CC1c1ccco1 (stereo unspecified),–,–,·,–,–,–
CC(=O)c1c(N2CCOCC2)nc(=O)n(-c2ccccc2)c1C,–,–,44.7µM,–,·,·
CN(C)c1ccc(N=Nc2ccc(C(=O)O)cc2)cc1,35µM,–,10µM,25µM,·,?
Cc1cc(C)c(NC(=S)NCC2CCN(C(C)c3ccccc3)C2)c(C)c1 (stereo unspecified),–,–,10µM,?,·,–
CCOc1cc(S(=O)(=O)N(CC)CC)ccc1F,?,–,–,–,·,·
O=C(/C=C/c1ccc(Br)cc1)c1ccc(NC2=NCCCS2)cc1,?,–,?,?,–,–
O=C1Nc2ccccc2/C1=N\N=C\C1=C(N2CCOCC2)C(=C\c2ccccc2)/CC1,7.1µM,·,?,·,–,·
Oc1cccc(NC(=S)Nc2ccc(SC(F)F)cc2)c1,–,–,–,–,–,–
CN(c1ccccc1)S(=O)(=O)c1cccc(C(=O)NCCc2ccc(O)c(O)c2)c1,–,?,8.9µM,13µM,?,?
NC(C(=O)O)c1cccc(O)c1 (stereo unspecified),·,·,–,·,·,·
COc1ccccc1OCC#CCn1ccnc1,18µM,?,3.2µM,5.6µM,–,–
N#CCC(=O)Nc1ccc(C(=O)NNC(=S)NC2CCCCC2)cc1,·,–,·,–,–,–
C=CCOc1ccc(-c2nc3c(c(=O)[nH]c(=O)n3CCCC)n2C)cc1OC,–,–,–,32µM,–,–
Cc1ccccc1CNC(=O)CCS(=O)(=O)c1cc2c3c(c1)CCN3C(=O)CC2,–,–,–,–,·,·
COC(=O)c1c(NC(=O)C(C)(C)C)sc2c1C(C(=O)OC)CC2 (stereo unspecified),–,–,–,–,–,–
CCOc1ccc(C(=O)CCC(=O)N2CCN(c3ccc(O)cc3)CC2)cc1,·,–,·,–,–,–
Cc1cc(C)n(C(=O)/C=C/c2cccs2)n1,56µM,–,–[12.7 µM],–,–,–
COC(=O)CCC(=O)OC1(C)C(=O)C2=CN(CCCOC(C)C)C(c3ccc(OC)cc3)=CC2=C(Br)C1=O (stereo unspecified),?,–,–[12.7 µM],?,·,–
CC(=O)CCc1oc2ccc(NC(C)=O)cc2c1-c1ccc(C)o1,?,–,13µM,?,–,–
CCOc1ccccc1C(=O)Nc1cccc(-c2nc3ccccc3s2)c1,–,–,?,–,·,·
SMILES,BAZ2B inh,HP1b binding inh,G9a inh,JMJD2A Tudor,L3MBTL1 block,PI5P4K alpha inh
COc1ccc(CCNC(=O)Cn2c(=O)c3cccn3c3ccc(F)cc32)c(OC)c1,–,–,–,–,·,·
COc1ccc(N=C(N)SCc2ccccn2)cc1,?,?,16µM,50µM,–,–
O=C(CN1CC(=O)Oc2ccccc21)OCC(=O)c1ccc(F)cc1,8.9µM,–,?,10µM,18µM,–
COCCCNC(=S)NNC(=S)Nc1ccc(F)cc1F,?,–,2.5µM,1.6µM,·,·
Cc1ccc(C)c(N2CCN(c3nc4ccccc4c(=O)n3-c3ccc(Cl)cc3)CC2)c1,·,–,–,–,·,·
Cc1cc(NC(=O)Cn2c(=O)oc3cc(S(=O)(=O)N4CCCC4)ccc32)ccc1Br,–,–,–,–,·,·
COc1ccccc1NC(=O)Nc1nc(CC(=O)Nc2ccc(N(C)C)cc2)cs1,12.6µM,39.8µM,11.2µM,25.1µM,?,–
O=C(CSc1nc(-c2ccccc2)c2ccccc2n1)Nc1ccc(F)cc1,–,–,–,–,·,·
O=C1SC(Cc2ccccc2)C(=O)N1c1ccccc1 (stereo unspecified),–,–,–,–,–,–
O=C(NCc1ccc(Cl)cc1)C1CCCN(c2ncnc3onc(-c4ccc(F)cc4)c23)C1 (stereo unspecified),–,–,–,–,·,·
Cc1cc2oc(C(=O)Nc3ccc(S(=O)(=O)Nc4onc(C)c4C)cc3)cc(=O)c2cc1C,–,–,–,–,·,·
Cn1c(=O)c2c(-c3cccc(F)c3)c3c(nc2n(C)c1=O)-c1ccccc1C3O (stereo unspecified),–,·,–[12.7 µM],·,–,·
Cc1ccc(-c2nn3c(=O)cc(CN4CCN(C(=O)c5ccc(C(C)(C)C)cc5)CC4)nc3s2)cc1,–,–,–,–,·,·
COc1cccc(NC(=O)CN(C)C(=O)c2ccc3c(c2)CC(c2ccccc2)OC3=O)c1 (stereo unspecified),?,–,–[2.33 µM],89µM,–,–
Clc1nssc1=Nc1nncs1,50µM,?,–[0.501 µM],22µM,–,-55
O=C(O)c1cc(O)ccc1O,·,–,·,–,·,–
CCn1c(C)cc(C)c(C#N)c1=O,–,–,–,–,–,–
COC(=O)c1ccc(NC(=O)C2CCN(c3ncnc4c3nc3n4CCCCC3)CC2)cc1,–,–,–,–,·,·
CCc1cccc(C)c1NC(=O)CSc1nnc(N)s1,–,–,–,–,·,·
COc1ccc(C2C3=C(CC(C)(C)CC3=O)Oc3ncn(CC(C)C)c(=N)c32)cc1 (stereo unspecified),–,–,–,–,–,–
C(=Nc1ccc(N2CCOCC2)cc1)c1c[nH]c2ccccc12,?,–,?,–,–,–
O=S(=O)(CCN1CCN(c2ccccc2O)CC1)c1cc(Cl)ccc1Cl,–,–,45µM,–,–,–
CSc1nsc(SC)c1NC(=O)N1CCCCC1,–,–,44.7µM,–,·,–
Oc1ccc(NCc2cccs2)cc1,?,?,40µM,–,?,–
COc1ccc(C2C=C(c3ccccc3)Nc3nc(NC(=O)c4ccc(C)cc4)nn32)cc1 (stereo unspecified),–,–,–,–,·,·
CCN(CC)CCCNCC(=O)Nc1ccc(OC)c(Cl)c1,50µM,·,8.9µM,·,–,·
COc1ccc2c(c1)c1c(c(=O)n(-c3cccc(C)c3)c(=O)n1Cc1cccc(Cl)c1)n2C,–,–,–,–,·,·
CCOc1ccccc1NC(=O)C(C)Sc1nc2c(c(=O)[nH]1)CCCC2 (stereo unspecified),–,–,?,–,·,·
CCC(C)(C)C(=O)Nc1ncc(S(=O)(=O)c2ccc([N+](=O)[O-])cc2)s1,?,–,50.1µM,–,–,–
COc1ccc(CNCc2c(F)cccc2F)cc1OC,–,–,10µM,4µM,–,–
